Set-up in all cases: scale not given: direction of the effect not stated beside the values
Test [1] deals with Protein translocase subunit SecA (Escherichia coli (strain K12)) (UniProt P10408). Description: Assay to Identify E. coli SecA ATPase Inhibitors. It counts as functional. As to conditions: 30 µM.
The target of test [2] is T1, Ubiquitin-activating enzyme e1, putative (Leishmania donovani (strain BPK282A1)) (UniProt E9BSI1).
T1 sequence (whole entry): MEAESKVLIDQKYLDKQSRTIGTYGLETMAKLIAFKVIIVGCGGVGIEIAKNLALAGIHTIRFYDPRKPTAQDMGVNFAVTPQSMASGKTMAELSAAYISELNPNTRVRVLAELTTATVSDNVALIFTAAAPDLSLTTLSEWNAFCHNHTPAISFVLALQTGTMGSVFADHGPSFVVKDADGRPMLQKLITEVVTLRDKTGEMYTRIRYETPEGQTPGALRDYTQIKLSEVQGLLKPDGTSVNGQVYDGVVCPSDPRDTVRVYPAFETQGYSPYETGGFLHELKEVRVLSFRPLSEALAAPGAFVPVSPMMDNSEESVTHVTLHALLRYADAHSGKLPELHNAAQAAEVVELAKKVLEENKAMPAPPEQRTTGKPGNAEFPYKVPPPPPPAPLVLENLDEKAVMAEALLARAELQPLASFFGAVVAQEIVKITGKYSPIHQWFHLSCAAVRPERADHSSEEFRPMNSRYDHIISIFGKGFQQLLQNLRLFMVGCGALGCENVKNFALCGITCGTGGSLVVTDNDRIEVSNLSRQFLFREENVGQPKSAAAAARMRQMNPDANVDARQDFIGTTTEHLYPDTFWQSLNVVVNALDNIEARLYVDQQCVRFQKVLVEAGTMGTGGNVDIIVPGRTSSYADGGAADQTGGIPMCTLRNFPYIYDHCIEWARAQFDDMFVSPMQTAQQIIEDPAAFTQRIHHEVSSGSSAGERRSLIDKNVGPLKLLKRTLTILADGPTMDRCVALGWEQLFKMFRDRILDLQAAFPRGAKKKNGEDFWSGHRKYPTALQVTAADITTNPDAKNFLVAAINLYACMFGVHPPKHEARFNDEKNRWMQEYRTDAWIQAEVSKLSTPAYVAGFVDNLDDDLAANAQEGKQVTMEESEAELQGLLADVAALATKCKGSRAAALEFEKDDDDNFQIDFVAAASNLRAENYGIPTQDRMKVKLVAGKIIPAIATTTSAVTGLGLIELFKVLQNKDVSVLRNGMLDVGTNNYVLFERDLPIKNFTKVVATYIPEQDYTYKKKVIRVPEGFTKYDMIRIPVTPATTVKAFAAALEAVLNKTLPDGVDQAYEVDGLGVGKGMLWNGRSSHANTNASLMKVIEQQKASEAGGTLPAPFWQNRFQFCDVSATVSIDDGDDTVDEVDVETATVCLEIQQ
Description: Leishmania donovani Ubiquitin Activating Enzyme (LdE1). As to conditions: 30 µM. It counts as functional.

For test [3], the target named is AMP-activated protein kinase, AMPK (Homo sapiens) (UniProt P54646+O43741+P54619+Q9UGJ0+Q9Y478+Q13131+Q9UGI9). Kind of test: AMP-dependent Kinase enzyme assay. An in vitro enzyme assay that detects ADP turnover that is directly proportional to AMPK activity. This uses naive AMPK that is activated during the assay with MK-8722. It counts as functional. To be noted: 30 µM.

For test [4], the target named is Sialic acid-binding Ig-like lectin 9 (Homo sapiens) (UniProt Q9Y336). Kind of test: Hs-Siglec9 ALPHAscreen SOP 20170721. As to conditions: 10 µM. On the technique in general: Bead proximity is the source of the signal in Alpha formats.
Test [5] relates to Trypanosoma cruzi. Description: Trypanosoma cruzi phosphomannomutase and mannose-1-phosphate guanylyltransferase assay. It counts as functional. As to conditions: 10 µM.
The target of test [6] is T2, Arginase-2, mitochondrial (Homo sapiens) (UniProt P78540).
T2 sequence (whole entry): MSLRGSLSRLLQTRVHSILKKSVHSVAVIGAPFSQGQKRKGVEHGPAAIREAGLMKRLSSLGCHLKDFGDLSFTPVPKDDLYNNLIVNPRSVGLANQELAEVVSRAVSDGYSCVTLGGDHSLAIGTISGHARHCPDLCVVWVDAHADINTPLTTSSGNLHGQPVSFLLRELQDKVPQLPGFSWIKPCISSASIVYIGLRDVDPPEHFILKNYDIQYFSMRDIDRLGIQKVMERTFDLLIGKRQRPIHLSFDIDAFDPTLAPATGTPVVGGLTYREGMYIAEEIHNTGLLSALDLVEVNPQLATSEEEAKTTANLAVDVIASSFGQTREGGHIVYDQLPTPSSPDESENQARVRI
Description: in vitro enzyme assay to detect the production of urea directly proportional to the activity of Arginase II. Also: in the data most compounds retested in dose-response had high values. It counts as functional. To be noted: 33.3 µM.

For test [7], the target named is T3, Proteasome subunit beta (Trypanosoma cruzi) (UniProt O96673).
T3 sequence (whole entry): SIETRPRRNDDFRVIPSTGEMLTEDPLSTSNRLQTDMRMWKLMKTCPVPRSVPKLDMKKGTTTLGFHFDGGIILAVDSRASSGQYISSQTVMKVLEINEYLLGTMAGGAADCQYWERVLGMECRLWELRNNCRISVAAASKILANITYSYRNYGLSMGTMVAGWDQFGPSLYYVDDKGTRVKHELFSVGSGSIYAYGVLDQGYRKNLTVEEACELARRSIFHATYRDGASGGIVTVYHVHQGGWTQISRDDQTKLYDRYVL
Kind of test: Trypanosoma cruzi proteasome chymotrypsin-like activity (TcProtChymo) assay. Also: in the data most compounds retested in dose-response had high values. It counts as functional. As to conditions: 9.37 µM.

For test [8], the species on record is Homo sapiens. Kind of test: To identify inhibition of the IFN signalling (Jak-Stat) pathway via expression of an eGFP reporter gene under the control of an IFN-stimulated response element (ISRE) containing MxA promoter. It counts as functional. To be noted: 30 µM. For orientation: In a reporter assay the amount or activity of a reporter protein is the signal.

Test [9] addresses T4, Tyrosyl-tRNA synthetase, putative (Trypanosoma cruzi (strain CL Brener)) (UniProt Q4DSP6).
T4 sequence (whole entry): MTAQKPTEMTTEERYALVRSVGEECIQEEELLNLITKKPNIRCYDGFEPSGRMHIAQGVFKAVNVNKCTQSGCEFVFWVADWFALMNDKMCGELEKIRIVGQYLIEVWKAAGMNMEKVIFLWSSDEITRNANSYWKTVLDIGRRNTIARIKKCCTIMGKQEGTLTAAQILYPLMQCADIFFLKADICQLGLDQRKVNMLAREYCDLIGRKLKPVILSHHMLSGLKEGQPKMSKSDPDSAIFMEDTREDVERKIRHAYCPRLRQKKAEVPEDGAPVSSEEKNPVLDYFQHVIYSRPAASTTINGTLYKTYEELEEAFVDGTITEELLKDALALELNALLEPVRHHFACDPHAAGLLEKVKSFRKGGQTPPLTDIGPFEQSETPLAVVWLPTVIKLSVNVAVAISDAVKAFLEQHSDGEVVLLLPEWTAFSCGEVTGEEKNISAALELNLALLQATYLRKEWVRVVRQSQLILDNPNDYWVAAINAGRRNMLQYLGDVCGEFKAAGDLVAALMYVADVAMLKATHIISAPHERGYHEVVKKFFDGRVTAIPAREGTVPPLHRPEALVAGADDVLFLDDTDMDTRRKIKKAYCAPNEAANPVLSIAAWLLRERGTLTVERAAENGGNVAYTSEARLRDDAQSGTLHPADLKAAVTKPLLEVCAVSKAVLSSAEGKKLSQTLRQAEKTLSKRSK
Kind of test: Trypanosoma cruzi tyrosyl tRNA synthetase (TcYRS) _High Tyrosine SOP. Also: in the data most compounds retested in dose-response had high values. It counts as functional. As to conditions: 30 µM.

The target of test [10] is T4, Tyrosyl-tRNA synthetase, putative (Trypanosoma cruzi (strain CL Brener)). Description: Trypanosoma cruzi tyrosyl tRNA synthetase (TcYRS) SOP. It counts as functional. To be noted: 30 µM.
The target in test [11] is Chromo domain-containing protein 1 (Saccharomyces cerevisiae (strain ATCC 204508 / S288c) (Baker's yeast)) (UniProt P32657). Kind of test: ScCHD-1 Enzyme Inhibition Assay. Also: in the data most compounds retested in dose-response had high values. As to conditions: 30 µM. It counts as functional.

Molecules are shown by their SMILES. For some of these results: Entries with a potency or affinity are not part of this list.

Chain of Sialic acid-binding Ig-like lectin 9 (Homo sapiens) (Q9Y336 whole entry): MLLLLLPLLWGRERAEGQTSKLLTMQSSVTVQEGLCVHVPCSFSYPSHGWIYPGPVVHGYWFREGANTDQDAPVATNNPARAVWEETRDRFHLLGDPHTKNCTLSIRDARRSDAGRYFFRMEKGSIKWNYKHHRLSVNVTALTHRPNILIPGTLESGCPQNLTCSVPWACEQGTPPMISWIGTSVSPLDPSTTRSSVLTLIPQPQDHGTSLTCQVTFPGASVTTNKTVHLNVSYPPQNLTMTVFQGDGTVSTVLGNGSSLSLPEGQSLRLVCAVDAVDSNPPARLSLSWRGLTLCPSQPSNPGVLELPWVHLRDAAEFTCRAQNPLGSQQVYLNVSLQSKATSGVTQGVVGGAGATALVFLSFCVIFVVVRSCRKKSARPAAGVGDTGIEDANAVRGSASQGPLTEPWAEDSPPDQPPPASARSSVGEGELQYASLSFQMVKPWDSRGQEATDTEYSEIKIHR
Chain of Protein translocase subunit SecA (Escherichia coli (strain K12)) (P10408 whole entry): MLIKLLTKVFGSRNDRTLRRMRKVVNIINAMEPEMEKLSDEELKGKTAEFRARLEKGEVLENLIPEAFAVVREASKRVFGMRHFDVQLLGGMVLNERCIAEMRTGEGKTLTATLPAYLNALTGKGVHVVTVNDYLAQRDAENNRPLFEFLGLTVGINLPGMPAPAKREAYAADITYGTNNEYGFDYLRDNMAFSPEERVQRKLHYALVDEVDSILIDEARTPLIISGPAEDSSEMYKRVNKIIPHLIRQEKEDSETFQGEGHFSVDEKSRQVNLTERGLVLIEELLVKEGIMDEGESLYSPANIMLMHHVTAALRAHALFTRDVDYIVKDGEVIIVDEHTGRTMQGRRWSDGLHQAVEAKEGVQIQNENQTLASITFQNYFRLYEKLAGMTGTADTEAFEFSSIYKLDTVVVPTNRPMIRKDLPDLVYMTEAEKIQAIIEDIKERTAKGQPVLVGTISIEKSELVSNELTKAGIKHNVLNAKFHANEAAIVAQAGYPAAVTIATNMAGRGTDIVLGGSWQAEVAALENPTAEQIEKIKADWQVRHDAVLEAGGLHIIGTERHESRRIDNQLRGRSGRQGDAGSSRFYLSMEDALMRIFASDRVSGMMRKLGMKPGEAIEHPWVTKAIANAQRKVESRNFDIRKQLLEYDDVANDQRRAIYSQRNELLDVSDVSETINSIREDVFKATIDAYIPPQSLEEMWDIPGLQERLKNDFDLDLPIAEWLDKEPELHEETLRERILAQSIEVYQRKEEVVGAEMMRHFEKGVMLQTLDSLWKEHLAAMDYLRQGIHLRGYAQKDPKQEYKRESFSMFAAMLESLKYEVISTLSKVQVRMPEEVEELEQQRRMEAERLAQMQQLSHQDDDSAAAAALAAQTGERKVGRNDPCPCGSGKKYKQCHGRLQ
Chain of Chromo domain-containing protein 1 (Saccharomyces cerevisiae (strain ATCC 204508 / S288c) (Baker's yeast)) (P32657 whole entry, the tested form may be a part): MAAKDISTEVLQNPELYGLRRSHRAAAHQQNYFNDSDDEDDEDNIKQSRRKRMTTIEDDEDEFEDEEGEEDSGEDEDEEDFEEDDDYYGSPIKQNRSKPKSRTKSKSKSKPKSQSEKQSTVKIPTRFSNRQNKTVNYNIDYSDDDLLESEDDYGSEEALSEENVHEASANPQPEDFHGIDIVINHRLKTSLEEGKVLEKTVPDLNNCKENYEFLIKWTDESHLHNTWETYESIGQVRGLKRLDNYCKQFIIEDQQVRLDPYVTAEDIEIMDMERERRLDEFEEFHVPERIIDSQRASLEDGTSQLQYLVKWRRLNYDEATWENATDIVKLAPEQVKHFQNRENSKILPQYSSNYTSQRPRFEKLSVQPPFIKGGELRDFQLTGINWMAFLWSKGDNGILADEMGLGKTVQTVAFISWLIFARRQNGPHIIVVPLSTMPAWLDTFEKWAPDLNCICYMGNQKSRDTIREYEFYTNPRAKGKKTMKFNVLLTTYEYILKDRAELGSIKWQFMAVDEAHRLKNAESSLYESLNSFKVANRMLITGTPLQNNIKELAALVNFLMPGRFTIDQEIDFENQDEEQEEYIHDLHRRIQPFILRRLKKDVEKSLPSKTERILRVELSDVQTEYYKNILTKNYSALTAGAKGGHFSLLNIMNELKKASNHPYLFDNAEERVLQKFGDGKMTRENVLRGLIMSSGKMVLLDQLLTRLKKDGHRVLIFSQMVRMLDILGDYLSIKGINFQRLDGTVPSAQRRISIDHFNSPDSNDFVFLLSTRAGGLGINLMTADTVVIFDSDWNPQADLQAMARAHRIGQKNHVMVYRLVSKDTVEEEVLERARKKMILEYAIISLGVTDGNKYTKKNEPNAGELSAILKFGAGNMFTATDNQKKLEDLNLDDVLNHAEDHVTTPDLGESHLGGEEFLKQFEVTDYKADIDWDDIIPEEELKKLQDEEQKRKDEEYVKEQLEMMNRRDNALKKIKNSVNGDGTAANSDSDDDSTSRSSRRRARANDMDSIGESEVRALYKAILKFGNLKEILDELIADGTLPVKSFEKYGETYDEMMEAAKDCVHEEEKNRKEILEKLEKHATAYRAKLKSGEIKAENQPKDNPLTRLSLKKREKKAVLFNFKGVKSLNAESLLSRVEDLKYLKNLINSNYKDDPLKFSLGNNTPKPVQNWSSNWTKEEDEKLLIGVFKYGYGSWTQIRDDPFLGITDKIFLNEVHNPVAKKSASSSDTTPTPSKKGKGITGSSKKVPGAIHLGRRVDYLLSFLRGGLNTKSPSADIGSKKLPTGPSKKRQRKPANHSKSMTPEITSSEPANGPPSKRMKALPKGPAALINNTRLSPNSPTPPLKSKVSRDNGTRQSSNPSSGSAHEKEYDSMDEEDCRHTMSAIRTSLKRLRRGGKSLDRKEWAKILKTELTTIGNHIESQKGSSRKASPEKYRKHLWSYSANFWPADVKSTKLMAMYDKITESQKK

`CC[C@H](C)[C@H](NC(=O)c1ccccc1-n1cnnn1)C(=O)OC`: the Percent Effect was -2.24% in test [1]; -4% in test [2]; 6.42% in test [3]; -4.83% in test [4]; -14.2% in test [5]; -9.33% in test [6]. For the same compound, the Percent Effect is 1.85% in test [7]; -2.35% in test [8]; -1.06% in test [9]; -12.8% in test [10]; 1.23% in test [11].

As for `COCCN1CCN(CCCS(C)(=O)=O)CC1C` (stereo unspecified), the Percent Effect in test [1] is -5.52%; in [2], 21.6%; in test [3], -8.32%; in test [4], 7.36%; in test [5], 9.56%; in test [6], 0.924%. The Percent Effect in test [7] is 9.16%; in test [8], 4.15%; in test [9] it was 9.9%; in test [10], 28.1%; in [11], 52%.

Regarding `NC(=O)c1cccc(CC2CCN(C(=O)CCCN3CCOCC3)C2)c1` (stereo unspecified), the Percent Effect is -2.51% in [1]; -2.74% in test [2]; 4.39% in test [3]; -12.6% in test [4]; -1.18% in [5]; -2.27% in [6]. Further, the Percent Effect in test [7] is -3.02%; in test [8] it was 6.37%; in test [9], 2.15%; in test [10], 2.5%; in test [11], -1.16%.

Take `Nc1nc2c(c(=O)[nH]1)CCN(C(=O)c1cccc3nccnc13)C2`: the Percent Effect in [1] is -2.43%; in [2], 10.4%; in test [3], -11.5%; in test [4] it was 9.88%; in [5], 2.46%; in test [6] it was -12.4%. Besides, the Percent Effect in [7] is 20.6%; in [8], -5.63%; in test [9] it was 4.3%; in test [10], 8.64%; in test [11] it was -0.6%.

`Cn1cc(-c2ncnc3c2CCN(C(=O)N2CCOCC2)CC3)cn1`: the Percent Effect was -2.9% in [1]; 0% in test [2]; -3.79% in test [3]; 15.2% in test [4]; 3.03% in test [5]; 1.24% in test [6]. Also, the Percent Effect was 9.53% in test [7]; -0.161% in test [8]; 1.07% in test [9]; 8.64% in test [10]; -11.6% in test [11].

Take `CCN1CCN(S(=O)(=O)c2cc(C)c(Cl)cc2Cl)CC1`: the Percent Effect in [1] is -6.87%; in test [2], -2.6%; in test [3], 4.8%; in [4] it was 4.35%; in test [5] it was -2.85%; in test [6], 1.38%. Further, the Percent Effect in test [7] was -0.166%; in test [8] it was 13.9%; in [9], -3.23%; in [10], -6.17%; in test [11], 4.8%.

For `CCn1cc(N2Cc3nc(N)ncc3C2=O)cn1`, the Percent Effect in test [1] was -6.38%; in test [2], 12%; in test [3], -9.46%; in test [4] it was -1.51%; in [5], 7.47%; in [6], -20.6%. Besides, the Percent Effect in test [7] was 13.9%; in test [8], 2.34%; in [9], 7.41%; in test [10], 17.9%; in test [11], -15.1%.

Consider `Cc1noc(C(C)N2CCN(CC(=O)N3CCOCC3)CC2)n1` (stereo unspecified), for which the Percent Effect in test [1] was -5.15%; in test [2], 10.5%; in [3] it was -3.04%; in [4] it was -5.34%; in test [5], 5.55%; in [6] it was -4.73%. Further, the Percent Effect is -3.93% in [7]; -8.61% in test [8]; 2.13% in [9]; 10.4% in test [10]; -15.2% in test [11].

On to `CC(C)N(C)CC(=O)NC1CCc2nccn2C1` (stereo unspecified), for which the Percent Effect in [1] was -0.518%; in test [2] it was -5.33%; in test [3], 4.88%; in [4], -4.8%; in test [5], -4.38%; in test [6], -5.21%. The Percent Effect in test [7] is 3.14%; in test [8] it was 31.6%; in test [9], -2.73%; in test [10], -6.17%; in test [11], 2.61%.

Consider `O=C(NCc1ccccn1)NC1CCOc2ccccc21` (stereo unspecified), for which the Percent Effect is -4.23% in test [1]; 24.3% in test [2]; -0.78% in test [3]; 9.97% in test [4]; 9.19% in test [5]; 1.29% in test [6]. Besides, the Percent Effect was 9.52% in [7]; 12% in test [8]; 9.9% in [9]; 28.1% in test [10]; -5.33% in test [11].

On to `CC(C)(CO)NC(=O)C1CCC(=O)N(Cc2ccc(Cl)cc2)C1` (stereo unspecified), for which the Percent Effect is -3.58% in test [1]; 1.39% in test [2]; 10.2% in test [3]; 1.15% in test [4]; -1.26% in [5]; -3.09% in test [6]. The Percent Effect was 2.81% in test [7]; -9.87% in [8]; -3.16% in test [9]; 0% in test [10]; 0.1% in test [11].
